Assay results as given in the supplement of paper PMC10127200.
Structures can show the parent of a compound that is named as a salt.

The compounds below were run on 786-O (assay: Euclidean distance of Cell Painting phenotypic profile (signed KS, 77 features) to DMSO centroid (dimensionless distance); 5 or 10 uM (library dependent); higher = stronger phenotypic change vs DMSO (phenoactivity)). Settings: 48 h.
Procedure, shortened: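 Five cancer lines and a healthy fibroblast line received library compounds at 10 or 5 uM (library-dependent, 0.1% DMSO final) for 48 h. Stained cells were imaged confocally at 20X (9 fields/well). Harmony extracted 77 features, each scored as a signed Kolmogorov-Smirnov statistic against same-plate vehicle wells. Profiles were plate-position corrected, correlation-weighted and replicate-averaged at the top dose. Phenoactivity is the Euclidean distance from each profile to the median vehicle profile.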

Structure (SMILES)	Euclidean distance
O=C(O)c1ccccc1O [Salicylic acid]	0.877
CN1CCCN=C1/C=C/c1cccs1 [Pyrantel Pamoate]	1.65
CN[C@@H]1[C@@H](O[C@H]2O[C@H](CO)[C@@H](N)[C@H](O)[C@H]2O)OC2C[C@@H](N)[C@@H](O[C@H]3[C@H](O)[C@@H](O)[C@H](N)C[C@@H]3N)OC2[C@@H]1O (stereo partly drawn) [Apramycin Sulfate]	1.51
CCOC(=O)c1ccc(O)cc1 [Ethylparaben]	0.729
CC(C)(C)c1[nH]cnc1/C=c1\[nH]c(=O)/c(=C/c2ccccc2)[nH]c1=O [Plinabulin (NPI-2358)]	3.18
C[C@H](NC(=O)CCC(F)(F)F)C(=O)N[C@@H]1C(=O)N(CCO)c2ncccc2-c2ccccc21	0.859
CC1=C(/C=C/C(C)=C/C=C/C(C)=C/C(=O)Nc2ccc(O)cc2)C(C)(C)CCC1 [Fenretinide]	2.9
Cn1cnc2c(F)c(Nc3ccc(Br)cc3F)c(C(=O)NOCCO)cc21	2.04
OC(CCN1CCCC1)(c1ccccc1)C1CCCCC1 (stereo not drawn) [Procyclidine HCl]	0.828
CCN(C(=O)c1c(O)c2c(Cl)cccc2n(C)c1=O)c1ccccc1 [Laquinimod]	0.923
COc1ccc(CN2CCN(C(c3ccc(F)cc3)c3ccc(F)cc3)CC2)c(OC)c1OC [Lomerizine 2HCl]	1.91
O=c1cc(CO)occ1O [Kojic acid]	1.24
CC[C@@H](C)Nc1cc(C(=O)N[C@H]2C[C@H]3CC[C@@H](C2)N3c2ccc(C(=O)C3CC3)cn2)c(C)cc1C(N)=O	3.1
